Assay outcomes as filed in PubChem.
Giardia killer: Giardia lamblia killing; activity change, % at 7.66 µM, hits read low; Giardia lamblia trophozoite viability; actives 0.15% (n = 340,000); AID 540267; in the data active = activity change below about -80%; inconclusive = between about -30% and that limit;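 also: parasites exposed to compound for two days anaerobically before the ATP read; % is scaled to controls: 0 for no effect and ±100 for the full control effect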
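Viability, read as ATP luminescence: trophozoites at 100 cells/well, compound added, 48 hrs anaerobic at 37 deg C, then 15-30 min room-temperature development before reading.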
Gal4-VP16 FLuc: Gal4-VP16 reporter inhibition counter-screen; Drosophila S2 Gal4-VP16 UAS-luciferase, luminescence, 20 h; Potency, µM (doses to about 53.6 µM), for the others: at the top dose activity, negative = inhibition, most hits filed as inhibitors; actives 3.5% (n = 310,000); AID 2546;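 also: Gal4-VP16 expression switched on by copper sulfate through the metallothionein promoter; potency is read from the fitted curve at half-maximal effect; % is scaled to controls: 0 for no effect and ±100 for the full control effect; nearly all actives have a fitted effect of over 50% in size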
p53 reactivation: re-activators of mutant p53; H1299 p53-A138V BP100-luciferase reporter, luminescence, 24 h; Potency, µM (top dose mostly 92.2 µM), for inactives: at the highest dose activity change, positive = activation, hits mostly activators; actives 0.063% (n = 320,000); also: potency is read from the fitted curve at half-maximal effect; % of control where 0% means no effect; nearly all actives have a fitted effect of over 45% in size
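H1299 (p53-null), stable ts p53-A138V + BP100-Luc; 1000 cells/well, Opti-MEM/10% FBS; cpd 4 pt, 1:5; 24 h, 37 deg C, 5% CO2; detection reagent 10 min RT; luminescence.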
BRCA1 expr up: activators of BRCA1 expression | actives 1.1% (n = 380,000) | MCF7-BRCA1-FFLuc reporter, luminescence, 48 h; response scale: scaled: vehicle 0%, 10 µM genistein 100% | Potency, µM (doses to about 46.1 µM), inactives show top-dose activation, actives largely listed as activators; also: potency is read from the fitted curve at half-maximal effect; nearly all actives have a fitted effect of over 80% in size
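Compounds are tested at multiple concentrations on MCF7 BRCA1-luciferase reporter cells seeded at 2000 per well; after 48 h, a single luminescence end-point is taken and curves fitted to the normalized data.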
ELG1 DNA repair: blocks ELG1-dependent DNA repair in HEK293T cells. HEK293T ELG1-luciferase reporter, luminescence, 16 h; DNA damage induced by 5-fluorouridine. actives 2.3% (n = 330,000). AID 504467. Potency, µM (series often up to 46.1 µM), for the others: at the top dose activity change, negative = inhibition, most hits filed as inhibitors; also: potency is read from the fitted curve at half-maximal effect; % is scaled to controls: 0 for no effect and ±100 for the full control effect; nearly all actives have a fitted effect of over 55% in size
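DMSO vehicle served as the neutral condition. Each well held 2,000 cells given 5-fluorouridine plus compound; after 16 hr at 37 °C/5% CO2, ONE-Glo was added and luciferase measured 30 min later.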
RORgamma inh: ROR gamma (mouse) transcription inhibition | P51450 | Drosophila S2 Gal4-RORgamma UAS-luciferase reporter, 20 h | Potency, µM (highest dose often 53.6 µM), without a hit: at the top dose activity change, negative = inhibition, actives largely listed as inhibitors | actives 5.4% (n = 310,000); also: potency is read from the fitted curve at half-maximal effect; % is scaled to controls: 0 for no effect and ±100 for the full control effect; nearly all actives have a fitted effect of over 60% in size
Target sequence (P51450 whole entry, looked up, the tested form may be a part): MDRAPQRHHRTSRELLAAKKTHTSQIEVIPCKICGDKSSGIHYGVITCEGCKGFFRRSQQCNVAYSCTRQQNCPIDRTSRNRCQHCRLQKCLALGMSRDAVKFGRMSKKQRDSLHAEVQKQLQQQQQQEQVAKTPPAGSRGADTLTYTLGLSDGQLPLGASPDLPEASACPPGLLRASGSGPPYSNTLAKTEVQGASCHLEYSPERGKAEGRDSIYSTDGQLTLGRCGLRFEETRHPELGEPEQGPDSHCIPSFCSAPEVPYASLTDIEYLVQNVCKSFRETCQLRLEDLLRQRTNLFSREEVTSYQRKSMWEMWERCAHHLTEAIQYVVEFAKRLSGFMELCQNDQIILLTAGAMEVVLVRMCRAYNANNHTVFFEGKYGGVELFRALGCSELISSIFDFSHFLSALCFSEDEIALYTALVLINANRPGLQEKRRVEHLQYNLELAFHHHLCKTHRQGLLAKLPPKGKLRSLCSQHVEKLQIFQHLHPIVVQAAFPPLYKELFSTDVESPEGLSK
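A Gal4/UAS one-hybrid system in insect cells: metallothionein-promoter Gal4–ROR gamma fusion plus Photinus luciferase reporter. Copper sulfate 700 uM final, 20 hr ambient incubation, luminescent detection after 10 min with reagent.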
* = called active by the depositor; ? = inconclusive; · = no result shown; [ ] = another dose, or the depositor's remark. In the library only some 7.6% were active in any assay of this set; here they are far more common. Unless noted, calls follow the shape of the dose curve; as a rule, active = well fitted curve in the direction sought with a large enough effect; inconclusive = small, poorly fitted or top-dose-only effect, or another doubt; inactive = no such curve, though single readings can be large; an effect the other way counts as inactive or inconclusive.

SMILES	Giardia killer	Gal4-VP16 FLuc	p53 reactivation	BRCA1 expr up	ELG1 DNA repair	RORgamma inh
CCOc1cc(C(=O)Nc2cc(C)ccn2)cc(OCC)c1OCC	6	?	-22%	-27%	?	16µM*
CCN(CC)c1ncc(C)c(=O)[nH]1	-2	-2%	12%	-11%	29%	11%
COc1ccccc1C(=O)OCCCN=C1NS(=O)(=O)c2ccccc21	-2	0%	1%	-17%	5%	?
Cc1ccc(OCC(=O)Nc2ccncc2)cc1C	·	·	·	2%	·	·
COc1ccc(NC(=O)c2cc(C(C)C)on2)c(OC)c1	-24	7.1µM*	?	58%	?	?
CCOc1ccc(-c2nnc(NC(=O)Cc3cc(OC)c(OC)c(OC)c3)o2)cc1	20	?	3%	51%	?	11µM*
CC(C)(C)C#CCn1c(/C=[N+](\[O-])C2CCCCC2)nc2ccccc21	0	-13%	6%	-1%	-7%	10µM*
Cc1cc(NC(=O)COC(=O)C2CCN(S(=O)(=O)c3cccc(Cl)c3Cl)CC2)no1	-14	1%	-1%	5%	3%	-15%
CCOc1ccc2[nH]cc(S(=O)(=O)c3ccc(F)cc3)c(=O)c2c1	13	13µM*	2%	4%	?	0%
COc1ccc(N2CC(C(=O)Nc3nc4ccc(OC)cc4s3)CC2=O)cc1 (stereo not given)	-14	3%	-2%	42%	-24%	?
O=C(N/N=C/c1c[nH]c2ccccc12)c1cc(-c2ccccc2)n[nH]1	-8	2%	12%	-24%	?	20%
O=C(Nc1nnc(-c2ccco2)o1)c1ccc2ccccc2c1	-7	1.1µM*	?	-11%	?	1.4µM*
O=C(Nc1ccccn1)c1ccc2c(c1)OCCO2	-28	2%	13%	-19%	?	10µM*
CC(=O)NNC(=O)CCn1c2c(c3ccccc31)CCCC2	7	-7%	-3%	10%	-8%	10%
O=C(OCc1cccc([N+](=O)[O-])c1)c1cnccn1	-24	-3%	4%	6%	-2%	-14%
C=CC[C@H](CC(=O)N(CCO)Cc1ccccc1)C(=O)N[C@@H](COC(=O)[C@@H](CC=C)Cc1ccc(F)cc1)Cc1c[nH]c2ccccc12	3	·	7%	-66%	21µM*	·
Cc1ccc2ccc(C(Nc3ccccn3)c3ccccc3)c(O)c2n1 (stereo not given)	10	4.5µM*	23%	-35%	-15%	5µM*
Cn1c(N)c(S(=O)(=O)N2CCN(c3ccccc3Cl)CC2)c(=O)n(C)c1=O	3	9%	0%	-7%	-7%	-43%
O=C(Nc1ccc(N2CCN(C(=O)c3ccccc3)CC2)cc1)c1ccc([N+](=O)[O-])o1	-100*	-2%	-10%	-60%	?	24%
Cc1occc1-c1nnc(SCC(=O)Nc2nc(C(C)(C)C)cs2)o1	2	?	25%	36%	17%	?
COc1ccccc1C(=O)N1CCN(c2nc3cc(C)c(C)cc3cc2C#N)CC1	-7	6%	1%	-39%	23µM*	31%
Cc1nc(=S)n(-c2ccccc2)[nH]1	-7	?	-9%	-20%	14%	?
CC(Sc1nc2ccccc2o1)C(=O)O (stereo not given)	0	-11%	?	-2%	?	-11%
COc1ccc(-c2ccnc3nc(N4CCOCC4)nn23)cc1	16	-3%	-6%	-32%	-23%	22%
CCC(=O)NC(=S)Nc1ccccc1C(F)(F)F	0	·	·	-13%	·	·
SMILES	Giardia killer	Gal4-VP16 FLuc	p53 reactivation	BRCA1 expr up	ELG1 DNA repair	RORgamma inh
Nc1nc2ccccc2n1C(=O)c1ccccc1	?	5µM*	-8%	?	?	0.63µM*
CS(=O)(=O)c1ccc(Cl)c(NC(=O)CSC(=S)N2CCCC2)c1	-9	·	·	-2%	·	·
O=C(N/N=C1\CC2CC=CC12)c1ccc(O)cc1 (stereo not given)	11	4.5µM*	2%	4%	9%	2.5µM*
CS(=O)(=O)N1CCN(c2ccc(NC(=S)NC(=O)c3cccs3)cc2)CC1	11	-12%	4%	2%	16%	6%
CCOC(=O)c1ccc(S(=O)(=O)N2CCN(c3nc(-c4cccs4)nc4ccccc34)CC2)cc1	17	·	·	2%	·	·
CCNC(=O)c1c(NC(=O)C2COc3ccccc3O2)sc2c1CCCC2 (stereo not given)	-12	11µM*	-4%	-28%	-4%	?
Cc1cc(Cl)n2c(nc3ccccc32)c1C#N	0	?	-18%	-78%	21µM*	3.2µM*
COc1cccc2c1OC1(CCN(C(C)C)CC1)N1N=C(c3cccnc3)CC21 (stereo not given)	-2	?	11%	43%	-4%	?
O=C(CSc1nnc(-c2ccccn2)n1Cc1ccccc1)Nc1ccc2c(c1)OCO2	-1	-7%	-8%	-31%	21µM*	-23%
Fc1ccc(/C=N/NC(=S)Nc2cccnc2)cc1F	-19	1%	9%	-1%	?	-2%
COc1ccc(/C=N/Nc2cc(N3CCOCC3)ncn2)c(OC)c1	-11	-2%	10%	-29%	?	-2%
COc1cc(OC)cc(C(=O)/C=C2\Sc3ccccc3N2C)c1	-10	-7%	2%	48%	?	11%
CCCN1C(=O)/C(=C/c2ccc(N3CCCC3)c(C)c2)NC1=S	4	-3%	5%	-35%	10µM*	24%
Cc1ccc(C(=O)N/C(=C\c2ccco2)C(=O)N2CCOCC2)cc1C	-9	-8%	-6%	-7%	21µM*	-10%
CCCc1cc(C(=O)Nc2nccs2)cs1	-4	7.9µM*	21%	94%	?	5µM*
Cc1ccc(-c2ccc(/C=N/NC(=O)Cc3nnc(N)s3)o2)cc1Cl	10	4%	-1%	3%	2%	24%
O=C(NCC1CCCO1)c1ccc2nc(N3CCCCC3)sc2c1 (stereo not given)	-30	?	?	-23%	?	7.1µM*
CC1CCCCN1Cc1c(O)ccc2c(=O)c(-c3ccc(Cl)cc3)coc12 (stereo not given)	21	7%	9%	10µM*	1%	27%
CCN1CCCC1=O	·	5%	·	·	·	10%
COc1cccc2c1C(=N)c1c(O)c3c(c(O)c1C2=O)CC(O)(C(C)=O)CC3OC1CC(N)C(O)C(C)O1 (stereo not given)	-3	·	·	-92%	·	·
Nc1c(C(=O)Nc2ccccc2Cl)nnn1-c1ccc2c(c1)OCCO2	0	?	?	0%	?	0.056µM*
CC(C)Cn1c(N)c(C(=O)COC(=O)c2cc(F)cc(F)c2)c(=O)n(C)c1=O	-19	-7%	-3%	-27%	18µM*	?
N#C/C(=C\C=C\c1ccccc1)C(=O)Nc1ccccc1	-17	4%	1%	25%	5%	-23%
NC(=S)N/N=C/c1cccc(/C=N/NC(N)=S)c1	9	0%	0%	0%	-12%	-23%
